In the supplement of paper PMC4466140:

molecular target: AgAbp1; assay: SPOT peptide array binding signal intensity (averaged, normalized) (arbitrary units (background-subtracted, floor 0; scale differs between SH3 domains)); higher = stronger binding of the SH3 domain to the peptide
Summary of the method: (§1)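 Binding signal is given in arbitrary units that differ between domains and is the normalized, background-subtracted spot intensity averaged across replicates. Each GST-SH3 fusion from one of four yeast species was made in E. coli BL21(DE3), purified on glutathione Sepharose and incubated at 10 μg/ml overnight at 4°C on cellulose-bound synthetic 15-mer peptides in which cysteines were replaced by serines. Detection used anti-GST antibody, an HRP anti-mouse secondary and luminol, followed by imaging and Genespotter quantification.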

Row | Binder | SPOT peptide array binding signal intensity
1 | SRSKPLPLTPNSKYN | 197

molecular target: AgBbc1; assay: as above
Summary of the method: as §1

Row | Binder | SPOT peptide array binding signal intensity
2 | SRSKPLPLTPNSKYN | 15.2

molecular target: AgBem1-D1; assay: as above
Summary of the method: as §1

Row | Binder | SPOT peptide array binding signal intensity
3 | SRSKPLPLTPNSKYN | 16

molecular target: AgBzz1-D1; assay: as above
Summary of the method: as §1

Row | Binder | SPOT peptide array binding signal intensity
4 | SRSKPLPLTPNSKYN | 195

molecular target: AgBzz1-D2; assay: as above
Summary of the method: as §1

Row | Binder | SPOT peptide array binding signal intensity
5 | SRSKPLPLTPNSKYN | 111

molecular target: AgCyk3; assay: as above
Summary of the method: as §1

Row | Binder | SPOT peptide array binding signal intensity
6 | SRSKPLPLTPNSKYN | 1

molecular target: AgFus1; assay: as above
Summary of the method: as §1

Row | Binder | SPOT peptide array binding signal intensity
7 | SRSKPLPLTPNSKYN | 6.5

molecular target: AgHof1; assay: as above
Summary of the method: as §1

Row | Binder | SPOT peptide array binding signal intensity
8 | SRSKPLPLTPNSKYN | 24.2

molecular target: AgHse1; assay: as above
Summary of the method: as §1

Row | Binder | SPOT peptide array binding signal intensity
9 | SRSKPLPLTPNSKYN | 10.5

molecular target: AgLsb1; assay: as above
Summary of the method: as §1

Row | Binder | SPOT peptide array binding signal intensity
10 | SRSKPLPLTPNSKYN | 1

molecular target: AgLsb4; assay: as above
Summary of the method: as §1

Row | Binder | SPOT peptide array binding signal intensity
11 | SRSKPLPLTPNSKYN | 9

molecular target: AgMyo5; assay: as above
Summary of the method: as §1

Row | Binder | SPOT peptide array binding signal intensity
12 | SRSKPLPLTPNSKYN | ≤ 0

molecular target: AgNbp2; assay: as above
Summary of the method: as §1

Row | Binder | SPOT peptide array binding signal intensity
13 | SRSKPLPLTPNSKYN | 8.5

molecular target: AgRvs167; assay: as above
Summary of the method: as §1

Row | Binder | SPOT peptide array binding signal intensity
14 | SRSKPLPLTPNSKYN | 1.67

molecular target: AgSho1; assay: as above
Summary of the method: as §1

Row | Binder | SPOT peptide array binding signal intensity
15 | SRSKPLPLTPNSKYN | 3200

molecular target: AgSla1-D1-D2; assay: as above
Summary of the method: as §1

Row | Binder | SPOT peptide array binding signal intensity
16 | SRSKPLPLTPNSKYN | 21.5

molecular target: AgSla1-D3; assay: as above
Summary of the method: as §1

Row | Binder | SPOT peptide array binding signal intensity
17 | SRSKPLPLTPNSKYN | 8.5

molecular target: CaAbp1-D1; assay: as above
Summary of the method: as §1

Row | Binder | SPOT peptide array binding signal intensity
18 | SRSKPLPLTPNSKYN | 64

molecular target: CaAbp1-D2; assay: as above
Summary of the method: as §1

Row | Binder | SPOT peptide array binding signal intensity
19 | SRSKPLPLTPNSKYN | 249

molecular target: CaBbc1; assay: as above
Summary of the method: as §1

Row | Binder | SPOT peptide array binding signal intensity
20 | SRSKPLPLTPNSKYN | 30

molecular target: CaBem1-D1; assay: as above
Summary of the method: as §1

Row | Binder | SPOT peptide array binding signal intensity
21 | SRSKPLPLTPNSKYN | 29.5

molecular target: CaBzz1-D1; assay: as above
Summary of the method: as §1

Row | Binder | SPOT peptide array binding signal intensity
22 | SRSKPLPLTPNSKYN | 384

molecular target: CaBzz1-D2; assay: as above
Summary of the method: as §1

Row | Binder | SPOT peptide array binding signal intensity
23 | SRSKPLPLTPNSKYN | 162

molecular target: CaCyk3; assay: as above
Summary of the method: as §1

Row | Binder | SPOT peptide array binding signal intensity
24 | SRSKPLPLTPNSKYN | 4

molecular target: CaFus1; assay: as above
Summary of the method: as §1

Row | Binder | SPOT peptide array binding signal intensity
25 | SRSKPLPLTPNSKYN | 83

molecular target: CaHof1; assay: as above
Summary of the method: as §1

Row | Binder | SPOT peptide array binding signal intensity
26 | SRSKPLPLTPNSKYN | ≤ 0

molecular target: CaHse1; assay: as above
Summary of the method: as §1

Row | Binder | SPOT peptide array binding signal intensity
27 | SRSKPLPLTPNSKYN | 8.25

molecular target: CaLsb1; assay: as above
Summary of the method: as §1

Row | Binder | SPOT peptide array binding signal intensity
28 | SRSKPLPLTPNSKYN | 0.5

molecular target: CaLsb4; assay: as above
Summary of the method: as §1

Row | Binder | SPOT peptide array binding signal intensity
29 | SRSKPLPLTPNSKYN | 10.5

molecular target: CaMyo5; assay: as above
Summary of the method: as §1

Row | Binder | SPOT peptide array binding signal intensity
30 | SRSKPLPLTPNSKYN | 10

molecular target: CaNbp2; assay: as above
Summary of the method: as §1

Row | Binder | SPOT peptide array binding signal intensity
31 | SRSKPLPLTPNSKYN | 19.5

molecular target: CaRvs167; assay: as above
Summary of the method: as §1

Row | Binder | SPOT peptide array binding signal intensity
32 | SRSKPLPLTPNSKYN | 6.17

molecular target: CaRvs167-3; assay: as above
Summary of the method: as §1

Row | Binder | SPOT peptide array binding signal intensity
33 | SRSKPLPLTPNSKYN | 2.75

molecular target: CaSho1; assay: as above
Summary of the method: as §1

Row | Binder | SPOT peptide array binding signal intensity
34 | SRSKPLPLTPNSKYN | 3190

molecular target: CaSla1-D1-D2; assay: as above
Summary of the method: as §1

Row | Binder | SPOT peptide array binding signal intensity
35 | SRSKPLPLTPNSKYN | 1430

molecular target: CaSla1-D3; assay: as above
Summary of the method: as §1

Row | Binder | SPOT peptide array binding signal intensity
36 | SRSKPLPLTPNSKYN | 1.5

molecular target: ScAbp1; assay: as above
Summary of the method: as §1

Row | Binder | SPOT peptide array binding signal intensity
37 | SRSKPLPLTPNSKYN | 332

molecular target: ScBbc1; assay: as above
Summary of the method: as §1

Row | Binder | SPOT peptide array binding signal intensity
38 | SRSKPLPLTPNSKYN | 2.5

molecular target: ScBem1-D1; assay: as above
Summary of the method: as §1

Row | Binder | SPOT peptide array binding signal intensity
39 | SRSKPLPLTPNSKYN | 8

molecular target: ScBzz1-D1; assay: as above
Summary of the method: as §1

Row | Binder | SPOT peptide array binding signal intensity
40 | SRSKPLPLTPNSKYN | 98.5

molecular target: ScBzz1-D2; assay: as above
Summary of the method: as §1

Row | Binder | SPOT peptide array binding signal intensity
41 | SRSKPLPLTPNSKYN | 89

molecular target: ScCyk3; assay: as above
Summary of the method: as §1

Row | Binder | SPOT peptide array binding signal intensity
42 | SRSKPLPLTPNSKYN | 5

molecular target: ScFus1; assay: as above
Summary of the method: as §1

Row | Binder | SPOT peptide array binding signal intensity
43 | SRSKPLPLTPNSKYN | 8

molecular target: ScHof1; assay: as above
Summary of the method: as §1

Row | Binder | SPOT peptide array binding signal intensity
44 | SRSKPLPLTPNSKYN | ≤ 0

molecular target: ScHse1; assay: as above
Summary of the method: as §1

Row | Binder | SPOT peptide array binding signal intensity
45 | SRSKPLPLTPNSKYN | 30

molecular target: ScLsb1; assay: as above
Summary of the method: as §1

Row | Binder | SPOT peptide array binding signal intensity
46 | SRSKPLPLTPNSKYN | ≤ 0

molecular target: ScLsb2; assay: as above
Summary of the method: as §1

Row | Binder | SPOT peptide array binding signal intensity
47 | SRSKPLPLTPNSKYN | 1

molecular target: ScLsb3; assay: as above
Summary of the method: as §1

Row | Binder | SPOT peptide array binding signal intensity
48 | SRSKPLPLTPNSKYN | ≤ 0

molecular target: ScLsb4; assay: as above
Summary of the method: as §1

Row | Binder | SPOT peptide array binding signal intensity
49 | SRSKPLPLTPNSKYN | 12

molecular target: ScMyo3; assay: as above
Summary of the method: as §1

Row | Binder | SPOT peptide array binding signal intensity
50 | SRSKPLPLTPNSKYN | ≤ 0

molecular target: ScMyo5; assay: as above
Summary of the method: as §1

Row | Binder | SPOT peptide array binding signal intensity
51 | SRSKPLPLTPNSKYN | 2

molecular target: ScNbp2; assay: as above
Summary of the method: as §1

Row | Binder | SPOT peptide array binding signal intensity
52 | SRSKPLPLTPNSKYN | 20

molecular target: ScPex13; assay: as above
Summary of the method: as §1

Row | Binder | SPOT peptide array binding signal intensity
53 | SRSKPLPLTPNSKYN | 39

molecular target: ScRvs167; assay: as above
Summary of the method: as §1

Row | Binder | SPOT peptide array binding signal intensity
54 | SRSKPLPLTPNSKYN | 2.33

molecular target: ScSho1; assay: as above
Summary of the method: as §1

Row | Binder | SPOT peptide array binding signal intensity
55 | SRSKPLPLTPNSKYN | 3960

molecular target: ScSla1-D1-D2; assay: as above
Summary of the method: as §1

Row | Binder | SPOT peptide array binding signal intensity
56 | SRSKPLPLTPNSKYN | 156

molecular target: ScSla1-D3; assay: as above
Summary of the method: as §1

Row | Binder | SPOT peptide array binding signal intensity
57 | SRSKPLPLTPNSKYN | 28.2

molecular target: SpAbp1-D1; assay: as above
Summary of the method: as §1

Row | Binder | SPOT peptide array binding signal intensity
58 | SRSKPLPLTPNSKYN | 872

molecular target: SpBbc1; assay: as above
Summary of the method: as §1

Row | Binder | SPOT peptide array binding signal intensity
59 | SRSKPLPLTPNSKYN | 6.5

molecular target: SpBzz1-D1; assay: as above
Summary of the method: as §1

Row | Binder | SPOT peptide array binding signal intensity
60 | SRSKPLPLTPNSKYN | 578

molecular target: SpBzz1-D2; assay: as above
Summary of the method: as §1

Row | Binder | SPOT peptide array binding signal intensity
61 | SRSKPLPLTPNSKYN | 1.25

molecular target: SpCyk3; assay: as above
Summary of the method: as §1

Row | Binder | SPOT peptide array binding signal intensity
62 | SRSKPLPLTPNSKYN | 5

molecular target: SpHof1; assay: as above
Summary of the method: as §1

Row | Binder | SPOT peptide array binding signal intensity
63 | SRSKPLPLTPNSKYN | 1490

molecular target: SpHof1-2; assay: as above
Summary of the method: as §1

Row | Binder | SPOT peptide array binding signal intensity
64 | SRSKPLPLTPNSKYN | 1710

molecular target: SpHof1-3; assay: as above
Summary of the method: as §1

Row | Binder | SPOT peptide array binding signal intensity
65 | SRSKPLPLTPNSKYN | 1310

molecular target: SpHse1; assay: as above
Summary of the method: as §1

Row | Binder | SPOT peptide array binding signal intensity
66 | SRSKPLPLTPNSKYN | 37.5

molecular target: SpLsb1; assay: as above
Summary of the method: as §1

Row | Binder | SPOT peptide array binding signal intensity
67 | SRSKPLPLTPNSKYN | 1

molecular target: SpLsb4; assay: as above
Summary of the method: as §1

Row | Binder | SPOT peptide array binding signal intensity
68 | SRSKPLPLTPNSKYN | 17

molecular target: SpMyo1; assay: as above
Summary of the method: as §1

Row | Binder | SPOT peptide array binding signal intensity
69 | SRSKPLPLTPNSKYN | 10.5

molecular target: SpNbp2; assay: as above
Summary of the method: as §1

Row | Binder | SPOT peptide array binding signal intensity
70 | SRSKPLPLTPNSKYN | 11

molecular target: SpPex13; assay: as above
Summary of the method: as §1

Row | Binder | SPOT peptide array binding signal intensity
71 | SRSKPLPLTPNSKYN | 5

molecular target: SpRvs167; assay: as above
Summary of the method: as §1

Row | Binder | SPOT peptide array binding signal intensity
72 | SRSKPLPLTPNSKYN | 12.3

molecular target: SpSla1-D1-D2; assay: as above
Summary of the method: as §1

Row | Binder | SPOT peptide array binding signal intensity
73 | SRSKPLPLTPNSKYN | 844

molecular target: SpSla1-D3; assay: as above
Summary of the method: as §1

Row | Binder | SPOT peptide array binding signal intensity
74 | SRSKPLPLTPNSKYN | 0.5
